Reference: PubChem BioAssay AID1159580 (chemical genetic matrix, 2015)
Among all 5,500 compounds or so, about 2,000 (36%) were called active. Another 18% or so got no clear call; they are omitted. No stated cut-off is given here; in the data, active means normalized growth mostly below about 0.91 (no sharp cut-off); inconclusive means no clear call, values can overlap the other calls; inactive means mostly above about 0.92. The list shows a part of the results.

Test: chemical genetic growth profiling, strain panel (AID 1159580);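 further: tested at 20 µM; growth read once vehicle control cultures reached saturation at 30 °C; 1 = growth at the plate median or of vehicle wells; lower values mean less growth of the strain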
Conditions: growth OD

Measured: normalized growth

COc1ccc(-c2cc(=O)c3c(OC(C)=O)cc(OC(C)=O)cc3o2)cc1
inactive: S. cerevisiae deletion strains, locus YJR066W, strain TOR1, hits give low values 0.922 | S. cerevisiae deletion strains, locus YJR075W, strain HOC1, hits give low values 0.946 | S. cerevisiae deletion strains, locus YKL009W, strain mrt4, hits give low values 0.994 | S. cerevisiae deletion strains, locus YKL068W, hits give low values 0.972 | S. cerevisiae deletion strains, locus YKL085W, strain MDH1 (second series), hits give low values 0.968 | S. cerevisiae deletion strains, locus YKL085W, strain MDH1, hits give low values 0.968 | S. cerevisiae deletion strains, locus YKL160W, strain elf1, hits give low values 0.974 | S. cerevisiae deletion strains, locus YKL190W, strain CNB1, hits give low values 0.967 | S. cerevisiae deletion strains, locus YKR001C, strain vps1, hits give low values 0.941 | S. cerevisiae deletion strains, locus YKR026C, strain gcn3, hits give low values 0.985 | S. cerevisiae deletion strains, locus YKR091W, strain srl3, hits give low values 0.999 | S. cerevisiae deletion strains, locus YLL001W, strain dnm1, hits give low values 0.937 | S. cerevisiae deletion strains, locus YLL026W, hits give low values 0.985 | S. cerevisiae deletion strains, locus YLL041C, strain sdh2, hits give low values 0.992 | S. cerevisiae deletion strains, locus YLR027C, strain aat2, hits give low values 0.984 | S. cerevisiae deletion strains, locus YLR039C, strain RIC1, hits give low values 0.824 | S. cerevisiae deletion strains, locus YLR058C, strain SHM2, hits give low values 0.957 | S. cerevisiae deletion strains, locus YLR102C, strain apc9, hits give low values 0.959 | S. cerevisiae deletion strains, locus YLR221C, strain rsa3, hits give low values 0.973 | S. cerevisiae deletion strains, locus YLR258W, strain gsy2, hits give low values 0.971 | S. cerevisiae deletion strains, locus YLR262C, strain YPT6 (second series), hits give low values 0.914 | S. cerevisiae deletion strains, locus YLR262C, strain YPT6, hits give low values 0.807 | S. cerevisiae deletion strains, locus YLR268W, strain sec22, hits give low values 0.964 | S. cerevisiae deletion strains, locus YLR320W, strain mms22, hits give low values 0.965 | S. cerevisiae deletion strains, locus YLR330W, strain CHS5, hits give low values 0.929 | S. cerevisiae deletion strains, locus YLR342W, strain FKS1 (second series), hits give low values 1.01 | S. cerevisiae deletion strains, locus YLR342W, strain FKS1, hits give low values 1 | S. cerevisiae deletion strains, locus YLR357W, strain rsc2, hits give low values 0.894 | S. cerevisiae deletion strains, locus YLR370C, strain arc18, hits give low values 0.992 | S. cerevisiae deletion strains, locus YLR371W, strain rom2, hits give low values 0.952 | S. cerevisiae deletion strains, locus YLR384C, strain iki3, hits give low values 0.981 | S. cerevisiae deletion strains, locus YML016C, strain PPZ1, hits give low values 0.924 | S. cerevisiae deletion strains, locus YML032C, strain rad52, hits give low values 0.964 | S. cerevisiae deletion strains, locus YML120C, strain ndi1, hits give low values 0.973 | S. cerevisiae deletion strains, locus YML124C, strain tub3, hits give low values 0.958 | S. cerevisiae deletion strains, locus YMR058W, strain fet3, hits give low values 0.983 | S. cerevisiae deletion strains, locus YMR078C, strain ctf18, hits give low values 0.963 | S. cerevisiae deletion strains, locus YMR125W, strain sto1, hits give low values 0.965 | S. cerevisiae deletion strains, locus YMR129W, hits give low values 0.981 | S. cerevisiae deletion strains, locus YMR205C, strain PFK2, hits give low values 0.976 | S. cerevisiae deletion strains, locus YMR223W, strain ubp8, hits give low values 0.946 | S. cerevisiae deletion strains, locus YMR231W, strain pep5, hits give low values 0.994 | S. cerevisiae deletion strains, locus YMR307W, strain GAS1, hits give low values 0.913 | S. cerevisiae deletion strains, locus YNL067W, strain RPL9B, hits give low values 0.945 | S. cerevisiae deletion strains, locus YNL183C, strain NPR1, hits give low values 0.84 | S. cerevisiae deletion strains, locus YNL209W, strain ssb2, hits give low values 0.996 | S. cerevisiae deletion strains, locus YNL233W, strain BNI4, hits give low values 0.89 | S. cerevisiae deletion strains, locus YNL248C, strain rpa49, hits give low values 0.955 | S. cerevisiae deletion strains, locus YNL250W, strain rad50, hits give low values 0.958 | S. cerevisiae deletion strains, locus YNL271C, strain bni1, hits give low values 0.986 | S. cerevisiae deletion strains, locus YNL298W, strain CLA4, hits give low values 0.968 | S. cerevisiae deletion strains, locus YNL322C, strain KRE1 (second series), hits give low values 0.952 | S. cerevisiae deletion strains, locus YNR049C, strain mso1, hits give low values 0.992 | S. cerevisiae deletion strains, locus YNR052C, strain pop2, hits give low values 0.949 | S. cerevisiae deletion strains, locus YOL006C, strain TOP1, hits give low values 0.97 | S. cerevisiae deletion strains, locus YOL012C, strain htz1 0.936 | S. cerevisiae deletion strains, locus YOL147C, strain pex11, hits give low values 0.945 | S. cerevisiae deletion strains, locus YOR001W, strain rrp6, hits give low values 0.967 | S. cerevisiae deletion strains, locus YOR061W, strain CKA2, hits give low values 1 | S. cerevisiae deletion strains, locus YOR069W, strain VPS5, hits give low values 0.959 | S. cerevisiae deletion strains, locus YOR070C, strain gyp1, hits give low values 0.999 | S. cerevisiae deletion strains, locus YOR080W, strain dia2, hits give low values 0.989 | S. cerevisiae deletion strains, locus YOR083W, strain WHI5, hits give low values 0.984 | S. cerevisiae deletion strains, locus YOR106W, strain vam3, hits give low values 0.988 | S. cerevisiae deletion strains, locus YOR136W, strain idh2, hits give low values 0.978 | S. cerevisiae deletion strains, locus YOR144C, strain elg1, hits give low values 0.961 | S. cerevisiae deletion strains, locus YOR184W, strain ser1, hits give low values 0.982 | S. cerevisiae deletion strains, locus YOR231W, strain MKK1, hits give low values 0.876 | S. cerevisiae deletion strains, locus YOR265W, strain rbl2, hits give low values 0.99 | S. cerevisiae deletion strains, locus YOR270C, strain vph1, hits give low values 0.889 | S. cerevisiae deletion strains, locus YOR290C, strain snf2, hits give low values 0.949 | S. cerevisiae deletion strains, locus YOR316C, strain cot1, hits give low values 0.942 | S. cerevisiae deletion strains, locus YPL051W, strain arl3, hits give low values 0.954 | S. cerevisiae deletion strains, locus YPL055C, strain LGE1, hits give low values 0.906 | S. cerevisiae deletion strains, locus YPL078C, strain atp4, hits give low values 0.967 | S. cerevisiae deletion strains, locus YPL106C, strain sse1, hits give low values 0.922 | S. cerevisiae deletion strains, locus YPL240C, strain hsp82, hits give low values 0.987 | S. cerevisiae deletion strains, locus YPL241C, strain CIN2, hits give low values 0.973 | S. cerevisiae deletion strains, locus YPR119W, strain clb2, hits give low values 0.958 | S. cerevisiae deletion strains, locus YPR141C, strain kar3, hits give low values 0.953 | S. cerevisiae deletion strains, locus YPR163C, strain tif3, hits give low values 0.981 | S. cerevisiae deletion strains, locus YPR167C, strain met16, hits give low values 0.946 | S. cerevisiae deletion strains, strain wtn01, hits give low values 0.987 | S. cerevisiae strains, strain wild type, hits give low values 0.971
active: S. cerevisiae deletion strains, locus YLR113W, strain HOG1, hits give low values 0.805 | S. cerevisiae deletion strains, locus YLR418C, strain cdc73, hits give low values 0.685 | S. cerevisiae deletion strains, locus YNL071W, strain lat1, hits give low values 0.893 | S. cerevisiae deletion strains, locus YNL307C, strain MCK1, hits give low values 0.878 | S. cerevisiae deletion strains, locus YPL256C, strain CLN2, hits give low values 0.756
